6 compounds from ChEMBL document CHEMBL2218924, “A broad activity screen in support of a chemogenomic map for kinase signalling research and drug discovery” (Biochem J, 2013) can be followed below.

Assay [1] has as its target T1, Mitogen-activated protein kinase kinase kinase 5 (Homo sapiens) (UniProt Q99683).
T1 sequence (whole entry): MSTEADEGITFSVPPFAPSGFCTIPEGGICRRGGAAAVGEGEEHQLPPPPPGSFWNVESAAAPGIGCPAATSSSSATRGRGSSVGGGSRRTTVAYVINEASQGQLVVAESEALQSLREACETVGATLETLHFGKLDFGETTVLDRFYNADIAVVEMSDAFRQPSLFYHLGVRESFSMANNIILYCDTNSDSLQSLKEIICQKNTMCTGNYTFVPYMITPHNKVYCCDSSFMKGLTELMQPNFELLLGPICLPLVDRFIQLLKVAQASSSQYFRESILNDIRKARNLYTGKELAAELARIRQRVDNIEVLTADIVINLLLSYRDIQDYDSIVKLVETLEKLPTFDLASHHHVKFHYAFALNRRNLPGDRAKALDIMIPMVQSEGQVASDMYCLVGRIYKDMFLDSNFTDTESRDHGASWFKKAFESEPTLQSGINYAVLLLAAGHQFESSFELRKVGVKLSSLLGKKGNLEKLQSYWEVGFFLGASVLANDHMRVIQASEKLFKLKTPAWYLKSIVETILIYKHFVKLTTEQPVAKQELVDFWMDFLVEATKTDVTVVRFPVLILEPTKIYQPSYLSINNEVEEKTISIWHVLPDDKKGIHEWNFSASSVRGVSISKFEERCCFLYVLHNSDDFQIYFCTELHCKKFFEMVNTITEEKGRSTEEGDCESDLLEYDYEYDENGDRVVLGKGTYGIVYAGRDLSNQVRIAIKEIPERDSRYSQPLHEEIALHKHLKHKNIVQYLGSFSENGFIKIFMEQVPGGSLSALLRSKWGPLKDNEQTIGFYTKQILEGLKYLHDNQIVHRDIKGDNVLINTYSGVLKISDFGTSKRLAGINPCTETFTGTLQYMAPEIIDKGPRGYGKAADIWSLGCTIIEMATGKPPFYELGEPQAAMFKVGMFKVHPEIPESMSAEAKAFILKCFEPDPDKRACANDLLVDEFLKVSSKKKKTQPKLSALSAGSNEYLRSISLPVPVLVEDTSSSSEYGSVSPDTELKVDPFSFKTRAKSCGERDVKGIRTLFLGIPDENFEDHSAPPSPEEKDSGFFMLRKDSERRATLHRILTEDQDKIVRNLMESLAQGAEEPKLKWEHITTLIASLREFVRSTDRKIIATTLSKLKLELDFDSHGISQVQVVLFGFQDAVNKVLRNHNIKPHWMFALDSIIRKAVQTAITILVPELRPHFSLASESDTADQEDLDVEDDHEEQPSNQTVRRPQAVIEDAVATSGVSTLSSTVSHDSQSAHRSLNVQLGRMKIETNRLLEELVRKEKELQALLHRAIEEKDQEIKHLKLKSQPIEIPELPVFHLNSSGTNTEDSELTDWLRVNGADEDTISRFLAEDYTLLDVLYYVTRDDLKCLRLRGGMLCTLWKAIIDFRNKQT
The following applies: at 10 µM.

Assay [2] addresses Tyrosine-protein kinase ABL1 (Homo sapiens) (UniProt P00519). The note with it: at 1 µM.
Assay [3] has the same target. The note with it: at 10 µM.
For assay [4], the target named is Tyrosine-protein kinase ABL2 (Homo sapiens) (UniProt P42684). The note with it: at 1 µM.
Sequence of Tyrosine-protein kinase ABL2 (Homo sapiens) (P42684 whole entry): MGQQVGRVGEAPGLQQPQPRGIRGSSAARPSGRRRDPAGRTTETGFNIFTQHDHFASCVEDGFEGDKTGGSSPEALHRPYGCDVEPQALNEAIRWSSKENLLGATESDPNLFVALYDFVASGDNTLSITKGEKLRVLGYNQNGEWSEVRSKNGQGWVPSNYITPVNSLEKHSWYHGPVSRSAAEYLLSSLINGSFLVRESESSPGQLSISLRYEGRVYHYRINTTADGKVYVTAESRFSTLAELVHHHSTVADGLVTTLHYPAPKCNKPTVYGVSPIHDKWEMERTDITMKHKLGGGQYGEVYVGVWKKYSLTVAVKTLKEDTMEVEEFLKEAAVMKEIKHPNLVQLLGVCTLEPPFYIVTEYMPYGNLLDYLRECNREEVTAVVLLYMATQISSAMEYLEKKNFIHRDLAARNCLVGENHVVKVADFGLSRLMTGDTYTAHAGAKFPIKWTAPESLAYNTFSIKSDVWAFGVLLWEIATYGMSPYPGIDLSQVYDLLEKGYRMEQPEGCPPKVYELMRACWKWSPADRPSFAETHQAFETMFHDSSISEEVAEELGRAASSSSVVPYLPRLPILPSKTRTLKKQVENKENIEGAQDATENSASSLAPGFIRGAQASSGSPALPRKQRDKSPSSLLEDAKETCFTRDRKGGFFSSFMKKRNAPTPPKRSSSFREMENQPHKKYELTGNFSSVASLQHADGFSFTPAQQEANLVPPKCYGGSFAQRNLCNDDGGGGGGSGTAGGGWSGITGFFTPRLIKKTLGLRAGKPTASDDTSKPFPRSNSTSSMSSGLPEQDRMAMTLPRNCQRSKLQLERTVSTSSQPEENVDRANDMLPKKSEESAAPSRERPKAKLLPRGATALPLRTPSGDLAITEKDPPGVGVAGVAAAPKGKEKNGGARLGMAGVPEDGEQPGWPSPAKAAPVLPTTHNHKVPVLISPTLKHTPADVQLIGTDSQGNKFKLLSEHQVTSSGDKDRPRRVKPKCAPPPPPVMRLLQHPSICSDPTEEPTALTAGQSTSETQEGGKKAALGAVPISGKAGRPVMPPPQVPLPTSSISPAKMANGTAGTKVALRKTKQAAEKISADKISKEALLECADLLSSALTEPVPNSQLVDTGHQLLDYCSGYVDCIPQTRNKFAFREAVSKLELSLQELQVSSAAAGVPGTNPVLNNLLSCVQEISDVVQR
Assay [5] shares this target. The note with it: at 10 µM.
Assay [6] deals with T2, Aurora kinase A (Homo sapiens) (UniProt O14965).
T2 sequence (whole entry): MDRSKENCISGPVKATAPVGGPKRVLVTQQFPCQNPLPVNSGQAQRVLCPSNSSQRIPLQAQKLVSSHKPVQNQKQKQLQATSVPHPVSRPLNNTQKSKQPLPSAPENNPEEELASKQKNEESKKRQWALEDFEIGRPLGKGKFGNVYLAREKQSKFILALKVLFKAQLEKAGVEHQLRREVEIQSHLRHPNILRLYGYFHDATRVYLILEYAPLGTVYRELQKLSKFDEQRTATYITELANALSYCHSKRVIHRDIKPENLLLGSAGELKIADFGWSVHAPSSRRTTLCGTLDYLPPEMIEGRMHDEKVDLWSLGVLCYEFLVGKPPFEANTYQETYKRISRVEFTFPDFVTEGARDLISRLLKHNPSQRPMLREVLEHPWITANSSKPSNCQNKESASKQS
The following applies: at 1 µM.

The target of assay [7] is T2, Aurora kinase A (Homo sapiens). The note with it: at 10 µM.
For assay [8], the target named is Aurora kinase B (Homo sapiens) (UniProt Q96GD4). The following applies: at 1 µM.
Sequence of Aurora kinase B (Homo sapiens) (Q96GD4 whole entry): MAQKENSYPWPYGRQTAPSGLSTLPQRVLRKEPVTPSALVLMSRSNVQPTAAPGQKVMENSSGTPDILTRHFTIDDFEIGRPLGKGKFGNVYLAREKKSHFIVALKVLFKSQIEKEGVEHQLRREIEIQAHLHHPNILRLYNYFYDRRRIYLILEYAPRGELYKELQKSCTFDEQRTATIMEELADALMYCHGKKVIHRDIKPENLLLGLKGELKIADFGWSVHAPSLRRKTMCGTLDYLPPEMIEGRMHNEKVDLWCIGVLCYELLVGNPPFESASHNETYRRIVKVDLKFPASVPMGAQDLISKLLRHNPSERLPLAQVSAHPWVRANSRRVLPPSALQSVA
Assay [9] has the same target. The note with it: at 10 µM.
The target in assay [10] is T3, Aurora kinase C (Homo sapiens) (UniProt Q9UQB9).
T3 sequence (whole entry): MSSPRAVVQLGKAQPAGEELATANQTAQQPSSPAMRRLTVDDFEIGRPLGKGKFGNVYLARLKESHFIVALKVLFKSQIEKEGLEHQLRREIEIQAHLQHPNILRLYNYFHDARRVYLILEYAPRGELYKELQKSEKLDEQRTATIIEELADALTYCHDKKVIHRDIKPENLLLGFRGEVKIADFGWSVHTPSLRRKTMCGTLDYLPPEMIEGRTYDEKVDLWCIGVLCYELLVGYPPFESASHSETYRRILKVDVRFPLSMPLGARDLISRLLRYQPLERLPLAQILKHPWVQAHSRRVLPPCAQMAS
The following applies: at 1 µM.

Assay [11] concerns the target T3, Aurora kinase C (Homo sapiens). The note with it: at 10 µM.
In assay [12] the target is Tyrosine-protein kinase receptor UFO (Homo sapiens) (UniProt P30530). The note with it: at 1 µM.
Assay [13] shares this target. The note with it: at 10 µM.
Assay [14] addresses Protein-tyrosine kinase 6 (Homo sapiens) (UniProt Q13882). The note with it: at 1 µM.
For assay [15] the target is unchanged. The note with it: at 10 µM.
In assay [16] the target is Tyrosine-protein kinase BTK (Homo sapiens) (UniProt Q06187). The following applies: at 1 µM.
Sequence of Tyrosine-protein kinase BTK (Homo sapiens) (Q06187 whole entry): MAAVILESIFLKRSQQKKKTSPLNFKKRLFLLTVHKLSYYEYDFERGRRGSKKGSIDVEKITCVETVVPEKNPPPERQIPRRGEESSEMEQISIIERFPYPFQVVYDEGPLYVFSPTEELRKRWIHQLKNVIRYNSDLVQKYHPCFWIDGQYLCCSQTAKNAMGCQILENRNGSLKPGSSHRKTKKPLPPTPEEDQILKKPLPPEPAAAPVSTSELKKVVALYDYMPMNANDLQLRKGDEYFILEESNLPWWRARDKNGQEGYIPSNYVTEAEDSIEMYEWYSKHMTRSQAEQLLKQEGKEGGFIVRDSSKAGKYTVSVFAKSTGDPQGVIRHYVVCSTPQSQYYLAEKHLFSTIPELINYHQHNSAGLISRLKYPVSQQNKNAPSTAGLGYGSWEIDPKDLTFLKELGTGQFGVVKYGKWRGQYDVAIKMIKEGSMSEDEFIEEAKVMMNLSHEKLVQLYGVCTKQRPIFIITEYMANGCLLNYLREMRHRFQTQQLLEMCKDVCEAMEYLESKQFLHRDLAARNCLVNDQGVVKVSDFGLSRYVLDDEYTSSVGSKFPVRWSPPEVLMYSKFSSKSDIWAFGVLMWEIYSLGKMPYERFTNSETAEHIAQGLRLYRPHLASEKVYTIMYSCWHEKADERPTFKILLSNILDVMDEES
Assay [17] has the same target. The note with it: at 10 µM.
Assay [18] has as its target Tyrosine-protein kinase Blk (Homo sapiens) (UniProt P51451). The note with it: at 1 µM.
Assay [19] shares this target. The note with it: at 10 µM.
For assay [20], the target named is T4, Protein kinase C zeta type (Homo sapiens) (UniProt Q05513).
T4 sequence (whole entry): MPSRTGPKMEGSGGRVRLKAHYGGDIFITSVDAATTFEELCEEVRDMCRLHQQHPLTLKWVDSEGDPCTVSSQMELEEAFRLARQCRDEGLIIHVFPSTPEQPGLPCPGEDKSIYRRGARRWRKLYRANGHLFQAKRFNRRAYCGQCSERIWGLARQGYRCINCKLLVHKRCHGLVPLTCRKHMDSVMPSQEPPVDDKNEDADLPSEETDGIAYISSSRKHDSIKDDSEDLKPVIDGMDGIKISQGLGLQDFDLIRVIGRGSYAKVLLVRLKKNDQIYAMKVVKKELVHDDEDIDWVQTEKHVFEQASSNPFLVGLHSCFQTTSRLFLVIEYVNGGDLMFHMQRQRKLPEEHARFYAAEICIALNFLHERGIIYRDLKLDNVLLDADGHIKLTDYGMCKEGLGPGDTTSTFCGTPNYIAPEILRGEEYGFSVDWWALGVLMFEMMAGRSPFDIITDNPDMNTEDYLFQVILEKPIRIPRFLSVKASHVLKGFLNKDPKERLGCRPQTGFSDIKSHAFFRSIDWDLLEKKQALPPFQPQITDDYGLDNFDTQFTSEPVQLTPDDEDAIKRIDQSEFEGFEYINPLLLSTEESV
The note with it: at 1 µM.

Molecules are shown by their SMILES.

Sequence of Protein-tyrosine kinase 6 (Homo sapiens) (Q13882 whole entry, looked up): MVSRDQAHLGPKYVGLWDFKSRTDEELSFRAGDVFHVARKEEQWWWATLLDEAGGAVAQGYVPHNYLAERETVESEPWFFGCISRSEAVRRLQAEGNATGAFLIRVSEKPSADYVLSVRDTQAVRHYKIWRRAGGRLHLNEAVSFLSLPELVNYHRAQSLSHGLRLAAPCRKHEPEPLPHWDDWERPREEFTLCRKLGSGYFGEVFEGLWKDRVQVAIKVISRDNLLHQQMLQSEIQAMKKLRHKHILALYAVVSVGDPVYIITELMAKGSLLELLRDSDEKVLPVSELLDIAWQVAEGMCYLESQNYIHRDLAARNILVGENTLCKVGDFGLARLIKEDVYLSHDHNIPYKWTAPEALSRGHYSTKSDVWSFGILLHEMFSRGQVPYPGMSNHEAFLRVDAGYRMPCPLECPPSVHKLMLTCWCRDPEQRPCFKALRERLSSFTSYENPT
Sequence of Tyrosine-protein kinase ABL1 (Homo sapiens) (P00519 whole entry): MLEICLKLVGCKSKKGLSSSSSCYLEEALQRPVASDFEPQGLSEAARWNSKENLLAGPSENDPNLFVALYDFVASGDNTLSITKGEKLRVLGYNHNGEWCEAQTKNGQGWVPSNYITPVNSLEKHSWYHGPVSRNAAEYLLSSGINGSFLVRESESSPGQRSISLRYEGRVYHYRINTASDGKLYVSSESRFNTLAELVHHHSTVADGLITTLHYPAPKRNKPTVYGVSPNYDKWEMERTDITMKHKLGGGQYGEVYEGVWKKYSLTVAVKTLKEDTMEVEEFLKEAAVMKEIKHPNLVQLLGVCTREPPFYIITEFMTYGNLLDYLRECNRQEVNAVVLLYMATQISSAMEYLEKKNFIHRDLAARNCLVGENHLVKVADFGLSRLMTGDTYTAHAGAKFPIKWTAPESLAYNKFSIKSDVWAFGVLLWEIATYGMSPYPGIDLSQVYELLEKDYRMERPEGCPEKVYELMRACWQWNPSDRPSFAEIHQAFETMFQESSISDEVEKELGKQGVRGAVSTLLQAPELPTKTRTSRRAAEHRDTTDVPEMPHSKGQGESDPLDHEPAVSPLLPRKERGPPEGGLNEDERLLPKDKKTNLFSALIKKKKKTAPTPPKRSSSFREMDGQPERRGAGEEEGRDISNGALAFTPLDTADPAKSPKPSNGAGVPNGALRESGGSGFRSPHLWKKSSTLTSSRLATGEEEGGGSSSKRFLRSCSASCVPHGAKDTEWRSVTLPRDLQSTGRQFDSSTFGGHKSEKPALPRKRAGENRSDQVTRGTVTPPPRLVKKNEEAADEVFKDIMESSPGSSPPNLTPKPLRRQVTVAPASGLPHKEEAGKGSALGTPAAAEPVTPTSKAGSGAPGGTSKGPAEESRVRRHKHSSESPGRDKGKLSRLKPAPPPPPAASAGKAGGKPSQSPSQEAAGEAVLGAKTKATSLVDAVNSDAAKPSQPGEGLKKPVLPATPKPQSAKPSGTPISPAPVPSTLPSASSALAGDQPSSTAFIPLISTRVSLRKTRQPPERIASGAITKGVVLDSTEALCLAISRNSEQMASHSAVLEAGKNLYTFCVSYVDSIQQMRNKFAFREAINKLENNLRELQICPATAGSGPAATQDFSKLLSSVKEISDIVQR
Sequence of Tyrosine-protein kinase Blk (Homo sapiens) (P51451 2-505 limits assumed): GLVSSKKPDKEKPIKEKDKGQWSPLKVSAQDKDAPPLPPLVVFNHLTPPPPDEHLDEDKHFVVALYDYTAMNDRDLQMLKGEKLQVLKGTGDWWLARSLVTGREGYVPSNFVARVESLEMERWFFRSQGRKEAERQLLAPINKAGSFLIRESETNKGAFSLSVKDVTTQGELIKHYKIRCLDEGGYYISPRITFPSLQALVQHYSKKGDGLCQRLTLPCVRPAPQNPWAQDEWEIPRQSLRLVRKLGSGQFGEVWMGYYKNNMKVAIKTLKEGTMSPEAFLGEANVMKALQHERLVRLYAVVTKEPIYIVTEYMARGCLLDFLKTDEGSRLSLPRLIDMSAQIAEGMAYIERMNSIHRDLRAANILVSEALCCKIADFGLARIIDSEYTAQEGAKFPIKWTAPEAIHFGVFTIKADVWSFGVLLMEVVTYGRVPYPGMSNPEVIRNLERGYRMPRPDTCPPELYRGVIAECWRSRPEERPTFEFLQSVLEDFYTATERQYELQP

As to `COc1cc2nccc(Oc3ccc(NC(=S)NC(=O)c4ccccc4C)cc3)c2cc1OC`, the residual activity in assay [1] turned out to be 77%; in assay [2] it was 22%; in assay [3] it was 9%; in [4], 50%; in assay [5] it was 18%; in assay [6], 0%. The residual activity in [7] was 1%; in [8] it was 2%; in assay [9] it was -1%; in assay [10], 13%; in assay [11], 1%; in [12], 11%. The residual activity worked out at 8% in assay [13]; 22% in assay [14]; 11% in assay [15]; 17% in assay [16]; 2% in [17]; 0% in assay [18]. For the same compound, in assay [19], the residual activity was found to be 0%.
For `CC(C)(C)n1nc(Cc2cccc3ccccc23)c2c(N)ncnc21`, the residual activity in assay [20] is 103% (inactive); in [2] it was 87%; in [3], 28%; in assay [4], 68%; in assay [5], 18%; in assay [6], 93%. Moreover, the residual activity in assay [7] was found to be 104%; in assay [8], 130%; in [9], 87%; in [10] it was 94%; in [11], 71%; in assay [12], 80%. Moreover, the residual activity in assay [13] was 72%; in assay [14] it was 5%; in assay [15] it was -1%; in [16] it was 24%; in assay [17], 3%; in assay [18], 77%. In assay [19], the residual activity came to 13%.
Take `N#C/C(=C1/Nc2ccccc2S1)c1ccnc(NCCc2cccnc2)n1`: the residual activity came to 79% in assay [1]; 115% in assay [2]; 80% in assay [3]; 99% in [4]; 76% in [5]; 64% in [6]. For the same compound, the residual activity was 48% in assay [7]; 60% in assay [14]; 37% in [15]; 96% in [16]; 43% in assay [17].
Take `Nc1ncnc2[nH]nc(Nc3ccc(F)cc3)c12`: the residual activity in assay [20] was 103% (inactive); in assay [1], 90%; in assay [3], 28%; in assay [4] it was 70%; in assay [5] it was 30%; in assay [6] it was 96%. In addition, the residual activity stood at 73% in [7]; 55% in [8]; 22% in assay [9]; 80% in assay [10]; 43% in assay [11]; 90% in assay [12]. In addition, the residual activity in assay [13] was 57%; in assay [14] it was 51%; in assay [15] it was 19%; in assay [16], 74%; in assay [17], 34%; in [18], 3%. The residual activity in [19] was determined as 3%.
As to `Cn1c2ccccc2c2c3c(c4c5ccccc5n(CCC#N)c4c21)CNC3=O`, the residual activity is 102% (inactive) in assay [20]; 16% in assay [1]; 4% in assay [6]; 19% in [7]; 0% in assay [8]; 1% in assay [9]. Further, the residual activity is 47% in assay [10]; 35% in [11]; 53% in assay [12]; 32% in assay [13]; 10% in assay [16]; 9% in assay [17].
With `O=C1C(Cl)=C(N2C(=O)CCC2=O)C(=O)c2ccccc21`, the residual activity was found to be 91% in assay [1]; 92% in assay [2]; 66% in [3]; 97% in assay [4]; 83% in [5]; 73% in assay [8]. In addition, the residual activity in assay [9] was 36%; in [10] it was 67%; in assay [11], 62%; in [13], 80%; in assay [16], 91%; in [17], 95%. Further, the residual activity in [19] stood at 95%.
